# Source: PubChem BioAssay (NCI)
# This is part of a sample that, as a whole, favours compounds with a hit. Of some 83,000 tested, about 20% had one in any assay.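 How to read the values: 0–100, growth inhibition (40 = 60% inhibited); 0, no net growth; -100 to 0, cell death (-40 = 40% of starting cells died; -100 = all dead).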 Values without a mark were called inactive. The source made the active and inactive calls. Rule for the calls: active = growth percent below 10; inactive = the rest.
# Experiments:
# Assay in all cases: NCI-60 one-dose screen, 48 h (100 = growth as untreated, 0 = no growth, -100 = all killed)
# Conditions in all cases: 10 µM unless noted
# SR leukemia = system: SR leukemia
# RPMI-8226 leukemia = system: RPMI-8226 leukemia
# OVCAR-8 ovarian = system: OVCAR-8 ovarian
# OVCAR-5 ovarian = system: OVCAR-5 ovarian
# OVCAR-4 ovarian = system: OVCAR-4 ovarian
# SK-OV-3 ovarian = system: SK-OV-3 ovarian
# IGROV1 ovarian = system: IGROV1 ovarian
# OVCAR-3 ovarian = system: OVCAR-3 ovarian
# HS 578T breast = system: HS 578T breast
# NCI/ADR-RES ovarian = system: NCI/ADR-RES ovarian
# T-47D breast = system: T-47D breast
# BT-549 breast = system: BT-549 breast
# MDA-MB-435 melanoma = system: MDA-MB-435 melanoma
# SW-620 colon = system: SW-620 colon
# MCF7 breast = system: MCF7 breast
# HCT-116 colon = system: HCT-116 colon
# HCC-2998 colon = system: HCC-2998 colon
# KM12 colon = system: KM12 colon
SMILES,growth (SR leukemia),growth (RPMI-8226 leukemia),growth (OVCAR-8 ovarian),growth (OVCAR-5 ovarian),growth (OVCAR-4 ovarian),growth (SK-OV-3 ovarian),growth (IGROV1 ovarian),growth (OVCAR-3 ovarian),growth (HS 578T breast),growth (NCI/ADR-RES ovarian),growth (T-47D breast),growth (BT-549 breast),growth (MDA-MB-435 melanoma),growth (SW-620 colon),growth (MCF7 breast),growth (HCT-116 colon),growth (HCC-2998 colon),growth (KM12 colon)
CN1CCN(c2cc(F)c(NC3=C(Cl)C(=O)c4ncccc4C3=O)c(F)c2)CC1,-0.813% (active),-20.7% (active),1.95% (active),-59.8% (active),-99.2% (active),82.7%,-90.4% (active),-98.2% (active),-16.5% (active),37.9%,-32.5% (active),80.5%,-75.8% (active),-76.6% (active),-58.2% (active),-69.7% (active),61.9%,82.4%
CC1(C)NCCC[C@]2(C)[C@H]3CC=C4[C@@H]5C[C@@](C)(CO)CC[C@]5(C)CC[C@@]4(C)[C@]3(C)CC[C@@H]12,-1.3% (active),20.1%,83.4%,83.3%,60.8%,93.1%,56.7%,72.4%,52.7%,74.2%,57.7%,78.5%,51.5%,74.1%,40.7%,21%,60.5%,52.8%
O=C(Nc1sc2c(c1C(=O)O)CCCC2)c1cccc(C(F)(F)F)c1,115%,80.9%,94.6%,98.5%,86.2%,83.8%,96.3%,94.3%,98.2%,93.3%,73.4%,93.1%,86.2%,90.6%,63.5%,80.2%,101%,89.9%
O=C(CN1CCOCC1)Nc1ccc2ncnc(Nc3ccc(Oc4cccc(C(F)(F)F)c4)c(Cl)c3)c2c1,61.5%,51.5%,49.8%,64.3%,55%,16%,9.01% (active),33.8%,70.8%,42.3%,19.5%,70.1%,65.5%,82.2%,34.2%,45.1%,87.1%,74.2%
O=C(OCc1nc2nc(Cl)nc(N3CCOCC3)c2[nH]1)n1ccnc1,-14.2% (active),-35.7% (active),-44.9% (active),22.3%,-38.3% (active),46.2%,2.36% (active),-84.9% (active),5.43% (active),6.27% (active),-49.2% (active),9.52% (active),-55.1% (active),-59.1% (active),4.72% (active),-82.4% (active),65.3%,13.7%
CCn1cc(C2NC(=O)c3ccccc3N2)c2cccc(C)c21 (centres undefined),-18.2% (active),6.81% (active),7.03% (active),19.6%,25.7%,32.9%,14.4%,-44.9% (active),7.22% (active),8.25% (active),36.9%,48.7%,-31.9% (active),24.7%,16.9%,7.91% (active),9.07% (active),15.9%
O=C(Nc1nc2ccc(C(=O)N3CCN(c4ccc(Cl)c(Cl)c4)CC3)cc2s1)c1ccc(NCCc2ccccc2)c([N+](=O)[O-])c1,98.4%,85.5%,97.3%,91.3%,87.3%,107%,82%,111%,93.5%,101%,84.4%,108%,111%,103%,96.7%,95%,105%,107%
CCOC(=O)N1CCc2c(sc3nc4nc[nH]n4c(=O)c23)C1,101%,98.2%,103%,110%,109%,96.7%,91.4%,105%,95.8%,97%,88.9%,95.8%,103%,102%,93.5%,95.7%,98.6%,97.1%
